This note sets out measurements from PubChem BioAssay (NCATS).

Test [1] can be described thus: Drug repurposing screens with cells derived from glioblastoma tumor samples (AID 1345199). For activity, negative = cell killing: % is set by controls: 0 for no effect and ±100 for the full control effect. Note: nearly all actives have a fitted effect of over 40% in size. Note: potency is the fitted concentration of half-maximal effect. The conditions noted are these: GBM patient neurospheres viability, ATP luminescence, 48 h. The procedure, abridged:
(§1)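 Primary testing used CD133+ neurospheres from four GBM patients, seven concentrations, 48 h exposure and ATP-based viability; confirmation added three slower-growing patient lines.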

Test [2] has as its system astro (control astrocytes). The description is as above. The conditions noted are these: viability, ATP luminescence, 48 h; series mostly up to 45.9 µM. The procedure, abridged:
as §1

Test [3] deals with Nuclear receptor subfamily 1 group I member 2 (Rattus norvegicus) (UniProt Q9R1A7). The test is described as follows: qHTS assay for small molecule activators of the rat pregnane X receptor (rPXR) signaling pathway (AID 651751; call rule not given here; note: 0% is about no effect). The conditions noted are these: rPXR reporter cells, luciferase (One-Glo), 24 h.
Test [4] is described as follows: qHTS assay for small molecule activators of the human pregnane X receptor (PXR) signaling pathway (AID 720659; call rule not given here; note: 0% is about no effect). To be noted: DPX-2 HepG2 CYP3A4-luciferase, 24 h; series mostly up to 92.3 µM.
Test [5] is described as follows: qHTS assay to identify inhibitors of the type 1 interferon - major histocompatibility complex class I in skeletal muscle: Counter screen cell viability and HiBit confirmation (AID 1347412). Note: % is set by controls: 0 for no effect and ±100 for the full control effect; nearly all actives have a fitted effect of over 60% in size. To be noted: iHSKM muscle cells + IFN-b, HiBiT or CellTiter-Glo, 24 h; Potency: HiBiT; Viability, at 45.9 µM (top of the series). The procedure, abridged:
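Myoblasts (C25cl48, HLA-B HiBiT) seeded in medium without dexamethasone, IFN-b 4 ng/ml added except unstimulated columns; 1 hr later compounds pinned (12-pt 1:3, top 46 uM final). Incubated 24 hrs, lysed 10 min, luminescence measured.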
(In general: In qHTS, concentration-response curves come from the screen itself.)

[6] abbreviates: at 45.9 µM (top of the series), tumour line B.
Setting [7] is: at 45.9 µM (top of the series), tumour line D.
[8] abbreviates: at 46.1 µM (top of the series), tumour line C.
Setting [9] is: at 91.6 µM (top of the series), tumour line B.
The mark [10] stands for this setting: at 91.6 µM (top of the series), tumour line D.
Setting [11] is: at 99.2 µM (top of the series), tumour line C.

Values joined by “and” are separate entries in the source; they are usually repeats but may differ in a detail not shown here. Equal values may be shown once. Unmarked numbers belong to inactive results. Results filed as inconclusive are left out. Active and inactive are the calls of the source. Unless noted, calls come from the whole dose curve; as a rule, active = well fitted curve in the direction sought with a large enough effect; inconclusive = small, poorly fitted or top-dose-only effect, or another doubt; inactive = no such curve, though single readings can be large; an effect the other way counts as inactive or inconclusive.

Chain of Nuclear receptor subfamily 1 group I member 2 (Rattus norvegicus) (Q9R1A7 whole entry, looked up): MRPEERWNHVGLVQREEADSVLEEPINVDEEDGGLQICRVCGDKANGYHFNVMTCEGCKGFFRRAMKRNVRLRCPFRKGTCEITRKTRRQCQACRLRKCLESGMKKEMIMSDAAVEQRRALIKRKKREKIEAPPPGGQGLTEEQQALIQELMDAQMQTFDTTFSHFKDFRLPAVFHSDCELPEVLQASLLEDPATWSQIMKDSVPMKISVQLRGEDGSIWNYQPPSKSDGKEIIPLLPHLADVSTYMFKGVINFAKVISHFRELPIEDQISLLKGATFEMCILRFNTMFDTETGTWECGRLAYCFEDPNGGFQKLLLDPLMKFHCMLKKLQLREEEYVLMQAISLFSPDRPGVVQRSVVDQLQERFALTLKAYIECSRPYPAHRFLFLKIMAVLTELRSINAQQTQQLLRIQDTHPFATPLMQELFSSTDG

Take `CO[C@]1(NC(=O)CSC(F)F)C(=O)N2C(C(=O)O)=C(CSc3nnnn3CCO)CO[C@H]21`: the activity, negative = cell killing was 4.83% in test [1] (setting [6]), -21.2% in test [1] (setting [7]) and -14% in test [1] (setting [8]). Further, the Potency entry in test [2] is “inactive”.
On to `COc1cc(C=O)ccc1O`, for which the activity, negative = cell killing was -12.2% in test [1] (setting [6]), 2.3% in test [1] (setting [7]) and -15.5% in test [1] (setting [8]). For the same compound, the Potency result in test [2] is “inactive”. Also, the max response in test [3] is 1.03% and -2.41%. In addition, the result in test [4] was inactive.
In the case of `CCCCCOc1ccc(C2SC(=O)NC2=O)cc1OCC` (centres undefined), the activity, negative = cell killing in test [1] (setting [6]) is -6.4%; in test [1] (setting [7]), -4.3%; in test [1] (setting [8]), -14.2%. Moreover, in test [2], the Potency result was “inactive”.
In the case of `C[C@H](CN1CCCC1)C(=O)c1ccc(C(F)(F)F)cc1`, the activity, negative = cell killing was -26.9% in test [1] (setting [6]) and -22.1% in test [1] (setting [8]). The Potency result in test [2] was “inactive”.
Take `Cn1cc(S(C)=O)c(=O)c2ccc(F)cc21` (centres undefined): the activity, negative = cell killing in test [1] (setting [6]) was -9.03%; in test [1] (setting [7]), -4.06%; in test [1] (setting [8]), -1.4%. The Potency entry in test [2] is “inactive”.
The like results for `CCc1cc(S(=O)(=O)O)c2cc(C(C)C)cccc1-2` were, in that order, -10.8%, -10.6%, -1.11% and “inactive”.
With `CN1CCC(N(Cc2cccs2)c2ccccc2)CC1`, the activity, negative = cell killing in test [1] (setting [6]) is -22.4%. For the same compound, the Potency in test [1] (tumour line A) was 10 µM (active). In addition, the Potency entry in test [2] is “inactive”.
Consider `COC(=O)C1=C(C)NC(COC(N)=O)=C(C(=O)OC(C)C)C1c1cccc(Cl)c1Cl` (centres undefined), for which, in test [1] (setting [6]), the activity, negative = cell killing was 0.976%. Besides, the Potency in test [1] (tumour line A) was 8.91 µM (active); in test [1] (tumour line D), 12.6 µM (active). For the same compound, the Potency entry in test [5] is “inactive”.
For `CC(=O)N[C@@H](CCC(N)=O)C(=O)O`, the activity, negative = cell killing is -17.6% in test [1] (setting [6]), -7.79% in test [1] (setting [7]) and -4.41% in test [1] (setting [8]). In addition, the Potency result in test [2] was “inactive”.
In the case of `Oc1ccc(CCNCCCCCCNCCc2ccccc2)cc1O`, the activity, negative = cell killing in test [1] (setting [6]) is -20.6%. In test [1] (tumour line A), the Potency is 17.8 µM (active). Further, the Potency entry in test [2] is “inactive”.
With `CN1C(CSCC(F)(F)F)Nc2cc(Cl)c(S(N)(=O)=O)cc2S1(=O)=O` (centres undefined), the activity, negative = cell killing was -3.33% in test [1] (setting [6]) and -15.1% in test [1] (setting [8]). Further, in test [2], the Potency result is “inactive”.
For `CCCCC(=O)OCC(=O)[C@H]1[C@H](C)C[C@H]2[C@@H]3C[C@H](F)C4=CC(=O)C=C[C@]4(C)[C@@]3(F)[C@@H](O)C[C@@]21C`, the activity, negative = cell killing is -0.839% in test [1] (setting [6]), -9.99% in test [1] (setting [7]) and 14.8% in test [1] (setting [8]). For the same compound, the Potency result in test [2] and in test [5] was “inactive” in each case.
In the case of `C[C@]12CCC(=O)C=C1CC[C@@H]1[C@@H]2[C@@H](O)C[C@@]2(C)[C@H]1CC[C@]2(O)C(=O)COC(=O)CCC(=O)O`, the values for the activity, negative = cell killing in test [1] (setting [6]), in test [1] (setting [7]) and in test [1] (setting [8]) were -2.56%, -26.6% and -2.87%, respectively. For the same compound, in test [2], the Potency entry is “inactive”.
`O=C(NO)c1ccccc1`: the activity, negative = cell killing was -25.1% in test [1] (setting [9]), -20.6% in test [1] (setting [10]) and -13.7% in test [1] (setting [11]). In test [2], the Potency result was “inactive”. Besides, in test [3], the max response is -1.37%. For the same compound, in test [4], the compound was classed as inactive.
On to `COC(=O)c1c(Cl)c(Cl)c(C(=O)OC)c(Cl)c1Cl`, for which the activity, negative = cell killing in test [1] (setting [9]) was -13.9%; in test [1] (setting [10]), -16.3%; in test [1] (setting [11]), -5.72%. The Potency entry in test [2] is “inactive”. Further, the max response in test [3] is 2.2%.
`Cc1cc(O)c2c(O)c3c(O)cccc3cc2c1`: in test [1] (setting [6]), the activity, negative = cell killing was -27.7%. The Potency in test [1] (tumour line A) was 14.1 µM (active). Besides, the Potency entry in test [2] is “inactive”.
Take `O=C(O)c1ccccc1S`: the activity, negative = cell killing in test [1] (setting [6]) was 0.0031%; in test [1] (setting [7]) it was 6.57%; in test [1] (setting [8]) it was 1.53%. The Potency entry in test [2] was “inactive”.
Consider `Cc1cccc(N(C)C(=S)Oc2ccc3c(c2)CCC3)c1`, for which the activity, negative = cell killing in test [1] (setting [6]) is -19.8%. For the same compound, the Potency is 17.8 µM (active) in test [1] (tumour line A) and 20 µM (active) in test [1] (tumour line D). For the same compound, the Potency entry in test [2] is “inactive”.
As for `O=C(NN1CCCC1)NS(=O)(=O)c1ccc(Cl)cc1`, the activity, negative = cell killing in test [1] (setting [6]) was 1.6%; in test [1] (setting [7]) it was -25.9%; in test [1] (setting [8]), 2.27%. In addition, the Potency result in test [2] is “inactive”.
In the case of `O=C1[C@@H]2[C@H]3CC[C@H](C3)[C@@H]2C(=O)N1CCCCN1CCN(c2ncccn2)CC1`, the results for the activity, negative = cell killing in test [1] (setting [6]) and in test [1] (setting [8]) were -7.9% and -10.5%, respectively. The Potency in test [1] (tumour line A) is 12.6 µM (active). In test [2], the Potency result is “inactive”.
For `C[C@@]12CCC[C@H]1[C@@H]1CC[C@H]3C[C@@H](O)CC[C@]3(C)[C@H]1CC2`, the activity, negative = cell killing in test [1] (setting [6]) was -21.2%. Moreover, the Potency in test [1] (tumour line A) was 7.08 µM (active). The Potency entry in test [2] was “inactive”.
